About 83,000 compounds went through this panel and 20% of them were active in at least one assay; those are over-represented in the sample as a whole.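 96-well plates, one dose, 48 hours. Percent growth reported; active if below 10.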 Calls of active or inactive are those of the source.
How the values were obtained:
Assay in all cases: NCI-60 one-dose screen, 48 h (100 = growth as untreated, 0 = no growth, -100 = all killed)
SK-MEL-2 melanoma = settings: 10 µM
EKVX NSCLC = settings: 10 µM
SN12C renal = settings: 10 µM
TK-10 renal = settings: 10 µM unless noted
ACHN renal = settings: 10 µM
CAKI-1 renal = settings: 10 µM
A498 renal = settings: 10 µM
CCRF-CEM leukemia = settings: 10 µM
MOLT-4 leukemia = settings: 10 µM
RPMI-8226 leukemia = settings: 10 µM
OVCAR-8 ovarian = settings: 10 µM
OVCAR-5 ovarian = settings: 10 µM
OVCAR-4 ovarian = settings: 10 µM
SK-OV-3 ovarian = settings: 10 µM
IGROV1 ovarian = settings: 10 µM
OVCAR-3 ovarian = settings: 10 µM
HS 578T breast = settings: 10 µM
NCI/ADR-RES ovarian = settings: 10 µM
UO-31 renal = settings: 10 µM
SR leukemia = settings: 10 µM

Measured: growth

CCOC(=O)c1cc(/C=C/c2cccc(Cl)c2)on1
inactive: SK-MEL-2 melanoma 113% | EKVX NSCLC 75.4% | SN12C renal 86.2% | TK-10 renal 111% | ACHN renal 90.9% | CAKI-1 renal 91.3% | A498 renal 110% | CCRF-CEM leukemia 67% | MOLT-4 leukemia 99.9% | OVCAR-8 ovarian 99.5% | OVCAR-5 ovarian 101% | OVCAR-4 ovarian 83.7% | SK-OV-3 ovarian 111% | IGROV1 ovarian 93.9% | OVCAR-3 ovarian 99.1% | HS 578T breast 76.4% | NCI/ADR-RES ovarian 91%
active: RPMI-8226 leukemia 4.16%

COCCOC(=O)c1ccc(C(C)C)cc1
inactive: SK-MEL-2 melanoma 96.9% | EKVX NSCLC 100% | SN12C renal 103% | UO-31 renal 94.5% | ACHN renal 107% | CAKI-1 renal 99.4% | A498 renal 92.8% | CCRF-CEM leukemia 90.6% | MOLT-4 leukemia 88.2% | RPMI-8226 leukemia 108% | OVCAR-8 ovarian 103% | OVCAR-5 ovarian 104% | OVCAR-4 ovarian 104% | SK-OV-3 ovarian 82.1% | IGROV1 ovarian 104% | OVCAR-3 ovarian 99.5% | NCI/ADR-RES ovarian 96%

CCOC(=O)CNN
inactive: SK-MEL-2 melanoma 113% | EKVX NSCLC 113% | SN12C renal 101% | TK-10 renal 102% | ACHN renal 119% | CAKI-1 renal 106% | A498 renal 79.6% | CCRF-CEM leukemia 97.8% | MOLT-4 leukemia 112% | SR leukemia 106% | RPMI-8226 leukemia 110% | OVCAR-8 ovarian 96.1% | OVCAR-4 ovarian 106% | SK-OV-3 ovarian 108% | IGROV1 ovarian 112% | OVCAR-3 ovarian 108% | HS 578T breast 105% | NCI/ADR-RES ovarian 112%

Cc1cc2nc(CC(=O)c3cccc([N+](=O)[O-])c3)c(=O)[nH]c2cc1C
inactive: SK-MEL-2 melanoma 95.4% | EKVX NSCLC 59.9% | SN12C renal 86.5% | TK-10 renal 115% | ACHN renal 87.3% | CAKI-1 renal 76.5% | A498 renal 127% | CCRF-CEM leukemia 76.3% | MOLT-4 leukemia 83.4% | RPMI-8226 leukemia 88.4% | OVCAR-8 ovarian 92.7% | OVCAR-5 ovarian 92.1% | OVCAR-4 ovarian 89.4% | SK-OV-3 ovarian 108% | IGROV1 ovarian 91.4% | OVCAR-3 ovarian 102% | HS 578T breast 72.6% | NCI/ADR-RES ovarian 83.9%

CC(C)C1CCCCC1O (configuration not stated)
inactive: SK-MEL-2 melanoma 107% | EKVX NSCLC 81.9% | SN12C renal 102% | TK-10 renal 110% | ACHN renal 93.5% | CAKI-1 renal 101% | A498 renal 97.2% | CCRF-CEM leukemia 99.3% | MOLT-4 leukemia 148% | SR leukemia 130% | RPMI-8226 leukemia 105% | OVCAR-8 ovarian 109% | OVCAR-5 ovarian 91% | OVCAR-4 ovarian 118% | SK-OV-3 ovarian 109% | IGROV1 ovarian 130% | OVCAR-3 ovarian 117% | HS 578T breast 105% | NCI/ADR-RES ovarian 104%

O=C(Cc1nc2ccc([N+](=O)[O-])cc2nc1CC(=O)c1ccccc1)c1ccccc1
inactive: SK-MEL-2 melanoma 103% | EKVX NSCLC 55.8% | SN12C renal 75% | TK-10 renal 104% | ACHN renal 57% | CAKI-1 renal 62.9% | A498 renal 132% | CCRF-CEM leukemia 40.5% | MOLT-4 leukemia 54.2% | RPMI-8226 leukemia 42.9% | OVCAR-8 ovarian 50% | OVCAR-5 ovarian 89.6% | OVCAR-4 ovarian 34.3% | SK-OV-3 ovarian 103% | IGROV1 ovarian 79.2% | OVCAR-3 ovarian 60.1% | HS 578T breast 51.6% | NCI/ADR-RES ovarian 29.8%

COC(=O)c1cccnc1
inactive: SK-MEL-2 melanoma 93.2% | EKVX NSCLC 105% | SN12C renal 93.2% | TK-10 renal 96.9% | ACHN renal 90.6% | CAKI-1 renal 94.8% | A498 renal 101% | CCRF-CEM leukemia 96.2% | MOLT-4 leukemia 98.3% | SR leukemia 104% | RPMI-8226 leukemia 106% | OVCAR-8 ovarian 92.2% | OVCAR-5 ovarian 90.3% | OVCAR-4 ovarian 110% | SK-OV-3 ovarian 101% | IGROV1 ovarian 91.9% | OVCAR-3 ovarian 106% | HS 578T breast 99.3% | NCI/ADR-RES ovarian 95.9%

CCCC1(c2ccccc2)NC(=O)NC1=O (configuration not stated)
inactive: SK-MEL-2 melanoma 103% | EKVX NSCLC 118% | SN12C renal 104% | TK-10 renal 95.2% | ACHN renal 103% | CAKI-1 renal 116% | A498 renal 121% | CCRF-CEM leukemia 99.7% | MOLT-4 leukemia 123% | RPMI-8226 leukemia 101% | OVCAR-8 ovarian 111% | OVCAR-5 ovarian 103% | OVCAR-4 ovarian 104% | SK-OV-3 ovarian 99.7% | IGROV1 ovarian 128% | OVCAR-3 ovarian 108% | HS 578T breast 113% | NCI/ADR-RES ovarian 109%

COC(=O)c1ccc(C(C)C)cc1
inactive: SK-MEL-2 melanoma 116% | EKVX NSCLC 92.3% | SN12C renal 99.1% | UO-31 renal 97.4% | ACHN renal 101% | CAKI-1 renal 96.8% | A498 renal 129% | CCRF-CEM leukemia 83.9% | MOLT-4 leukemia 101% | SR leukemia 103% | RPMI-8226 leukemia 99.9% | OVCAR-5 ovarian 103% | OVCAR-4 ovarian 103% | SK-OV-3 ovarian 83.4% | IGROV1 ovarian 105% | OVCAR-3 ovarian 103% | HS 578T breast 119% | NCI/ADR-RES ovarian 103%

Cc1cc(C(C)(C)C)cc(C)c1Br
inactive: SK-MEL-2 melanoma 105% | EKVX NSCLC 100% | SN12C renal 100% | TK-10 renal 113% | ACHN renal 104% | CAKI-1 renal 93.5% | A498 renal 104% | CCRF-CEM leukemia 92.2% | MOLT-4 leukemia 99% | SR leukemia 84.9% | RPMI-8226 leukemia 95.1% | OVCAR-8 ovarian 111% | OVCAR-5 ovarian 105% | OVCAR-4 ovarian 115% | SK-OV-3 ovarian 108% | IGROV1 ovarian 112% | OVCAR-3 ovarian 120% | HS 578T breast 99.6% | NCI/ADR-RES ovarian 111%

CC(C)OC(C(=O)O)c1ccccc1 (configuration not stated)
inactive: SK-MEL-2 melanoma 110% | EKVX NSCLC 108% | SN12C renal 93.5% | TK-10 renal 98.4% | ACHN renal 97.2% | CAKI-1 renal 101% | A498 renal 107% | CCRF-CEM leukemia 91.9% | MOLT-4 leukemia 125% | SR leukemia 125% | RPMI-8226 leukemia 105% | OVCAR-8 ovarian 109% | OVCAR-5 ovarian 97.1% | OVCAR-4 ovarian 96.2% | SK-OV-3 ovarian 100% | IGROV1 ovarian 124% | OVCAR-3 ovarian 110% | HS 578T breast 112% | NCI/ADR-RES ovarian 104%

Cc1ccc(C)n1-c1ccsc1C(=O)NNC(=O)CCl
inactive: SK-MEL-2 melanoma 91.2% | EKVX NSCLC 81.2% | SN12C renal 92.2% | TK-10 renal 105% | ACHN renal 98.5% | CAKI-1 renal 84.8% | A498 renal 104% | CCRF-CEM leukemia 61% | MOLT-4 leukemia 92.9% | RPMI-8226 leukemia 84.4% | OVCAR-8 ovarian 106% | OVCAR-5 ovarian 111% | OVCAR-4 ovarian 93.5% | SK-OV-3 ovarian 95.2% | IGROV1 ovarian 103% | OVCAR-3 ovarian 93.2% | HS 578T breast 92.7% | NCI/ADR-RES ovarian 98.5%

CCCCC/C=N/Nc1nc(C)cc(=O)[nH]1
inactive: SK-MEL-2 melanoma 121% | EKVX NSCLC 91.4% | SN12C renal 97.4% | TK-10 renal 108% | ACHN renal 102% | CAKI-1 renal 88.3% | A498 renal 96.2% | CCRF-CEM leukemia 105% | MOLT-4 leukemia 95.3% | SR leukemia 90.4% | RPMI-8226 leukemia 119% | OVCAR-8 ovarian 100% | OVCAR-5 ovarian 104% | SK-OV-3 ovarian 113% | IGROV1 ovarian 109% | OVCAR-3 ovarian 114% | HS 578T breast 101% | NCI/ADR-RES ovarian 99.9%

CC(O)COc1ccc(-c2ccccc2)cc1 (configuration not stated)
inactive: SK-MEL-2 melanoma 108% | EKVX NSCLC 93.6% | SN12C renal 101% | TK-10 renal 106% | ACHN renal 103% | CAKI-1 renal 91.9% | A498 renal 78.7% | CCRF-CEM leukemia 95.4% | MOLT-4 leukemia 121% | SR leukemia 94.4% | RPMI-8226 leukemia 97.7% | OVCAR-8 ovarian 108% | OVCAR-5 ovarian 98.9% | OVCAR-4 ovarian 111% | SK-OV-3 ovarian 105% | IGROV1 ovarian 115% | OVCAR-3 ovarian 108% | HS 578T breast 106% | NCI/ADR-RES ovarian 110%

Cc1ccccc1N=C(c1ccccc1)C1C(=O)c2ccccc2C1=O
active: A498 renal -13.7%
inactive: SK-MEL-2 melanoma 59.9% | EKVX NSCLC 88.9% | SN12C renal 90.9% | UO-31 renal 82.5% | ACHN renal 88.3% | CAKI-1 renal 84.6% | CCRF-CEM leukemia 65.1% | MOLT-4 leukemia 56.4% | SR leukemia 27% | RPMI-8226 leukemia 59.9% | OVCAR-8 ovarian 97.4% | OVCAR-5 ovarian 103% | OVCAR-4 ovarian 101% | SK-OV-3 ovarian 61.8% | IGROV1 ovarian 55.3% | OVCAR-3 ovarian 71.9% | HS 578T breast 83% | NCI/ADR-RES ovarian 80.2%

CCCCC1(CC)COC(CCC)OC1 (configuration not stated)
inactive: SK-MEL-2 melanoma 104% | EKVX NSCLC 93.1% | SN12C renal 97.6% | TK-10 renal 101% | ACHN renal 99.2% | CAKI-1 renal 84.2% | A498 renal 127% | CCRF-CEM leukemia 102% | MOLT-4 leukemia 103% | SR leukemia 106% | RPMI-8226 leukemia 102% | OVCAR-8 ovarian 101% | OVCAR-5 ovarian 95.9% | OVCAR-4 ovarian 115% | SK-OV-3 ovarian 104% | IGROV1 ovarian 129% | OVCAR-3 ovarian 108% | HS 578T breast 109% | NCI/ADR-RES ovarian 105%

OCCN1CCOCC1
inactive: SK-MEL-2 melanoma 107% | EKVX NSCLC 116% | SN12C renal 97.5% | TK-10 renal 106% | ACHN renal 101% | CAKI-1 renal 132% | A498 renal 106% | CCRF-CEM leukemia 108% | MOLT-4 leukemia 104% | SR leukemia 104% | RPMI-8226 leukemia 107% | OVCAR-8 ovarian 110% | OVCAR-5 ovarian 101% | OVCAR-4 ovarian 110% | SK-OV-3 ovarian 109% | IGROV1 ovarian 117% | OVCAR-3 ovarian 122% | HS 578T breast 106% | NCI/ADR-RES ovarian 116%

NC(=S)N/N=C/c1ccc(N)cc1
inactive: SK-MEL-2 melanoma 104% | EKVX NSCLC 101% | SN12C renal 108% | UO-31 renal 91.6% | ACHN renal 108% | CAKI-1 renal 101% | A498 renal 91.2% | CCRF-CEM leukemia 87.2% | MOLT-4 leukemia 77.7% | SR leukemia 98.6% | RPMI-8226 leukemia 98.8% | OVCAR-8 ovarian 102% | OVCAR-5 ovarian 108% | OVCAR-4 ovarian 108% | SK-OV-3 ovarian 100% | IGROV1 ovarian 103% | OVCAR-3 ovarian 103% | HS 578T breast 106% | NCI/ADR-RES ovarian 102%

Reference: PubChem BioAssay (NCI)
